14 molecules from PubChem BioAssay can be followed below.

Test [1] has as its system Plasmodium falciparum Sir2 (PF13_0152, Sir2A). Put plainly: pfSir2 binders on small-molecule microarrays, primary screen, biochemical, small-molecule microarray, 635 nm fluorescence (AID 1098).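 Note: score merges spot fluorescence intensity with its signal-to-noise ratio.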 The following applies: small-molecule microarray binding, fluorescence 635 nm; higher = more signal.
A short description of test [2]: small-molecule microarray binders of probe aDKK1, primary screen, biochemical, biotinylated probe, 635/667 nm fluorescence (AID 1099).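 Note: score merges 667nm spot fluorescence with signal to noise across triplicate slides; reference of the scale not given here.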 The following applies: higher = more signal.
A short description of test [3]: small-molecule microarray binders of probe aCHRDL2, primary screen, biochemical, biotinylated probe, 635/667 nm fluorescence (AID 1100). The conditions noted are these: higher = more signal.
Test [4] in a line: splicing luciferase reporter signal modulators, primary screen, spliceosome inhibition project, cell-based, HEK293, splice +/- reporter (AID 1101).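 Note: HEK293 cells carrying a splicing-competent luciferase reporter gene; test concentration not given here.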 The conditions noted are these: luminescence, 24 h, higher = more signal, called active from +8 up or from −8 down.
Test [5] deals with Fibroblast growth factor 10 (Homo sapiens) (UniProt O15520). In words: FGF10 binders on small-molecule microarrays, primary screen, biochemical, small-molecule microarray, 635 nm fluorescence (AID 1102). The conditions noted are these: FGF10 binding, fluorescence 635 nm, higher = more signal.
Sequence of Fibroblast growth factor 10 (Homo sapiens) (O15520 whole entry, looked up): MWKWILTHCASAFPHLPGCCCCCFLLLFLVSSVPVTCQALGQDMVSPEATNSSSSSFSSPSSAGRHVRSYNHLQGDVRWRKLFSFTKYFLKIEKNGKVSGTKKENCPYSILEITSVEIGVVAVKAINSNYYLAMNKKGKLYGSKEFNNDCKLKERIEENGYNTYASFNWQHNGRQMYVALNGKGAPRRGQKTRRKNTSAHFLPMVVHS
In test [6] the test system is glycogen synthase kinase-3 (GSK3A per assay name; protocol says GSK3B). In words: GSK3 binders on small-molecule microarrays, primary screen, biochemical, small-molecule microarray, 635 nm fluorescence, GSK3A (AID 1103). Note: the record names both GSK3A and GSK3B. The conditions noted are these: small-molecule microarray binding, fluorescence 635 nm; higher = more signal.
For test [7], the target named is Epidermal growth factor receptor (Homo sapiens) (UniProt P00533). In words: EGFR binders on small-molecule microarrays, primary screen, biochemical, small-molecule microarray, 635 nm fluorescence (AID 1104).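 Note: score merges 667 nm emission intensity with spot signal to noise over triplicate slides.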 The conditions noted are these: EGFR binding, higher = more signal.
Sequence of Epidermal growth factor receptor (Homo sapiens) (P00533 whole entry, looked up): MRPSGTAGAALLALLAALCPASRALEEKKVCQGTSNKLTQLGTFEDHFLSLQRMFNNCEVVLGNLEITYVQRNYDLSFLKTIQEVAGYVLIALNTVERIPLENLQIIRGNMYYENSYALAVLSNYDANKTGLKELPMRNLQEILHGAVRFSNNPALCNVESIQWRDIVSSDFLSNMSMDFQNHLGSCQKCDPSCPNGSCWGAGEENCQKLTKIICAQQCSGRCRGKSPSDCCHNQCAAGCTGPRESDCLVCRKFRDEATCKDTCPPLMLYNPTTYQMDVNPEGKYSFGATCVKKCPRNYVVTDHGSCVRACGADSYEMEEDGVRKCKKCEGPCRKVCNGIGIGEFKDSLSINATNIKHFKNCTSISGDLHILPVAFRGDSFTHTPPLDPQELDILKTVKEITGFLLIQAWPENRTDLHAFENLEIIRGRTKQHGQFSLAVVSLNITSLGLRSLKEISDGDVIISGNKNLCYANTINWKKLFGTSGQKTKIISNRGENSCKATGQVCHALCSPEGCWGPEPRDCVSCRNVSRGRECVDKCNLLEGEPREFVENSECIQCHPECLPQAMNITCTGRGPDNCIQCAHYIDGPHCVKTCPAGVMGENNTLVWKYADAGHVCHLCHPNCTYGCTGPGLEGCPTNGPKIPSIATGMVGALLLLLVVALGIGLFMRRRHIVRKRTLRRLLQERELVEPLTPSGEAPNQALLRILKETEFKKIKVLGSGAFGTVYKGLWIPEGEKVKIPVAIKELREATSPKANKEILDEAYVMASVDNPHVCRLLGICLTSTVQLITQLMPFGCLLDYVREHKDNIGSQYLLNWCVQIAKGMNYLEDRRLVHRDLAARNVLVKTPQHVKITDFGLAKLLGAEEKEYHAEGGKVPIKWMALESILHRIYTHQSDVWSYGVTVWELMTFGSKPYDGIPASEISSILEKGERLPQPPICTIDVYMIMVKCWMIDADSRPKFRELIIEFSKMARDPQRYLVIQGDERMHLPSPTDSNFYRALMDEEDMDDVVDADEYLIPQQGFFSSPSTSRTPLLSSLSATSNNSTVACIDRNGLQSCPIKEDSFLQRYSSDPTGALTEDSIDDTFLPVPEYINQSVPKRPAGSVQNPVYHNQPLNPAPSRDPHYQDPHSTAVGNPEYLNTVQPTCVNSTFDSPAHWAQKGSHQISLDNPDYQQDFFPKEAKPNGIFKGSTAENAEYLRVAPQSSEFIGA
The target of test [8] is Follistatin-related protein 3 (Homo sapiens) (UniProt O95633). In words: FSTL3 binders on small-molecule microarrays, primary screen, biochemical, small-molecule microarray, 635 nm fluorescence (AID 1105).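 Note: score merges emission near 667 nm and signal to noise per printed spot across three slides.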 The conditions noted are these: FSTL3 binding, higher = more signal.
Sequence of Follistatin-related protein 3 (Homo sapiens) (O95633 whole entry, looked up): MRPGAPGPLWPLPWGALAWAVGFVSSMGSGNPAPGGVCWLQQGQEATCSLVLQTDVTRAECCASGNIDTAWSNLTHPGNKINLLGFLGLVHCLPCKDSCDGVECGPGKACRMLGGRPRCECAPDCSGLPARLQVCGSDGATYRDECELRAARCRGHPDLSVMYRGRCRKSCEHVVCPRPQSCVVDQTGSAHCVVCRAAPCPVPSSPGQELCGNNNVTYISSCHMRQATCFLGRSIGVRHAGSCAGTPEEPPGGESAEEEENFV
Test [9] concerns the target Dickkopf-related protein 1 (Homo sapiens) (UniProt O94907). In words: DKK1 binders on small-molecule microarrays, primary screen, biochemical, small-molecule microarray, 635 nm fluorescence scan (AID 1106).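 Note: score merges emission near 667 nm with signal to noise over three replicate slides.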 The following applies: DKK1 binding, higher = more signal.
The test system of test [10] is Inhibin beta A chain (activin A). In words: INHBA (activin A) binders on microarrays, primary screen, biochemical, small-molecule microarray, 635 nm fluorescence scan (AID 1107).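 Note: mouse activin A protein probed at 4.33 µg/mL on printed slides; score merges bound-protein fluorescence near 667 nm with spot signal-to-noise.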 The following applies: small-molecule microarray binding, higher = more signal.

Calls of active or inactive are those of the source.

Sequence of Dickkopf-related protein 1 (Homo sapiens) (O94907 whole entry, looked up): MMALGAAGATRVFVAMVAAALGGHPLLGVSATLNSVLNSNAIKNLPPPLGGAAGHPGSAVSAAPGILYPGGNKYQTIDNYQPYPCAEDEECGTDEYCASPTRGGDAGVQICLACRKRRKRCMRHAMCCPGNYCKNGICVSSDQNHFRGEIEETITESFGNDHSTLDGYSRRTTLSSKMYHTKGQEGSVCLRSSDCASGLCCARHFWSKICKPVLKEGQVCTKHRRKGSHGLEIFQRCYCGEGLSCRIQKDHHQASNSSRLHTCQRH

Turning to `NCCCCCCNC(=O)[C@@H]1C[C@@H]2C(=O)N[C@@H](CCCCN)C(=O)N2[C@@H]1c1ccc(O)cc1`, the composite z-score in test [1] was determined as 1.32; in [2] it was 0.13; in test [3], 0.462; in [5], 0.523; in [6], 0.456; in [7], 0.456. Further, the composite z-score in test [8] amounted to 0.27; in test [9], 1.16; in test [10], 0.899. Also, the z-score in [4] was -1.48 (inactive).
On to `COc1ccc([Si](C)(C)[C@@H]2[C@@H](CCO)O[C@]3(C(=O)N(Cc4cccc(NC(=O)[C@H](C)O)c4)c4ccccc43)[C@H]2C)cc1`, for which the composite z-score in test [1] is 1.42; in test [2], 1.09; in [3], 0.0838; in test [5] it was 1.08; in [6] it was 1.27; in [7], 0.0532. Moreover, the composite z-score in test [8] is 0.399; in [9] it was 0.244; in [10], -0.437. Further, the z-score in test [4] was -2.89 (inactive).
On to `COCCOC(=O)N1C(=O)[C@@]2(c3cc(C#CCCO)ccc31)[C@H](C(=O)Nc1nc3ccccc3s1)[C@H]1C(=O)O[C@H](c3ccccc3)[C@H](c3ccccc3)N1[C@@H]2c1ccc(O)cc1`, for which the composite z-score in test [1] amounted to 0.972; in [2], 0.513; in test [3] it was 0.355; in test [5] it was 1.16; in [6], 1.34; in test [7], 0.989. Besides, the values for the composite z-score in test [8], in test [9] and in test [10] were 1.43, 0.957 and 0.211, respectively. In addition, the z-score in test [4] is -0.221 (inactive).
In the case of `COc1ccc([C@H]2OC[C@@H]3C[C@H](Cc4ccccc4)C(=O)N32)cc1`, the composite z-score in test [1] is -0.33; in [2] it was -0.157; in test [3], -0.598; in test [5], 0.439; in [6], -0.0107; in test [7], 0.212. Moreover, the composite z-score in [8] worked out at 0.401; in test [9] it was 0.313; in test [10], 0.0048. For the same molecule, the z-score in test [4] is -0.524 (inactive).
In the case of `CCOC(=O)C[C@H]1[C@H](OC(=O)c2ccc(C(=O)c3ccccc3)cc2)[C@@H](NC(=O)c2ccc(-c3ccccc3)cc2)c2cc(OCCCO)ccc2N1C(=O)Cc1ccc(OC)cc1`, the composite z-score in test [1] is 0.0732; in test [2], 0.223; in [3], 0.777; in test [5], 0.0382; in test [6], 0.0652; in test [7] it was -0.274. For the same molecule, the composite z-score in test [8] was 0.0472; in test [9] it was -0.537; in test [10] it was 0.783. Moreover, in [4], the z-score is -0.213 (inactive).
For the molecule `CCCCC(O)C1C=CC2C(=O)N(C)C(=O)C2N1N(c1ccccc1)c1ccccc1` (stereo not given), the composite z-score was 1.5 in [1]; 0.866 in test [2]; 1.31 in test [3]; 0.42 in test [5]; 1.02 in [6]; 0.0978 in [7]. In addition, the composite z-score was 0.424 in [8], -0.73 in [9] and 1.18 in test [10]. In addition, in [4], the z-score is 1.44 (inactive).
Turning to `[N-]=[N+]=Nc1ccccc1C[C@]1(C(=O)N2CCOCC2)COC(c2ccc(OCCCO)cc2)=N1`, the composite z-score is 1.6 in test [1]; 0.399 in test [2]; 0.948 in test [3]; 0.613 in test [5]; 1.33 in test [6]; -0.262 in [7]. In addition, the figures for the composite z-score in [8], in [9] and in test [10] were 0.634, -0.259 and 0.959, respectively. Further, in test [4], the z-score is -0.59 (inactive).
Turning to `CCOC(=O)C=Cc1cccc(C)c1O`, the composite z-score in [1] was 0.995; in test [2] it was -0.123; in [3], -0.0819; in test [5], -0.119; in test [6] it was -0.414; in test [7] it was 0.069. Further, the figures for the composite z-score in test [8], in test [9] and in test [10] were -0.101, -0.199 and 0.39, respectively. For the same molecule, in test [4], the z-score is -1.41 (inactive).
`NCCCCCNC(=O)[C@@H]1C[C@@H]2C(=O)N[C@@H](CCCCN)C(=O)N2[C@@H]1c1ccc(O)cc1`: the composite z-score in test [1] was determined as 1.57; in test [2] it was 0.899; in test [3] it was 0.713; in test [5], 1.41; in test [6], 1.34; in [7], 1.13. For the same molecule, the composite z-score in test [8] stood at 1.43; in test [9], 1.81; in [10], 1.32. Moreover, in test [4], the z-score is 0.498 (inactive).
Take `CCCCC(CC)C(O)C1C=CC2C(=O)N(c3ccccc3)C(=O)C2N1Nc1ccc(C#N)cc1` (stereo not given): the composite z-score in [1] was determined as 0.976; in test [2], 1.33; in [3], 0.813; in [5], 1.11; in [6], 1.32; in [7] it was 0.217. In addition, the composite z-score in test [8] amounted to 1.28; in test [9], 0.0492; in test [10], 0.783. Further, the z-score in [4] was 0.037 (inactive).
`Cc1ccc(S[C@]2(C(=O)NCC(F)(F)F)CC(=O)N(Cc3cc(C(F)(F)F)cc(C(F)(F)F)c3)[C@@H]2c2ccc(CO)cc2)cc1`: the composite z-score in test [1] is 1.13; in test [2] it was -0.193; in test [3], 0.532; in [5], -0.463; in test [6] it was -0.864; in [7], -0.814. The figures for the composite z-score in test [8], in [9] and in [10] were -0.861, -0.928 and -0.45, respectively. Also, the z-score in test [4] is 0.507 (inactive).
`COC(=O)[C@@]1(Cc2ccc(OC)cc2)[C@H]2c3cc(C(=O)N4CCCC4)n(CCc4c[nH]c5ccc(OC)cc45)c3C[C@H]2CN1C(=O)c1ccccc1`: the composite z-score in test [1] is 0.789; in [2], 1.5; in test [3], 1.55; in test [5], 0.591; in [6], 1.14; in test [7], -0.0086. Moreover, the composite z-score was 1.19 in test [8], -0.299 in test [9] and 0.877 in test [10]. For the same molecule, the z-score in [4] is -1.21 (inactive).
Regarding `CCOC(=O)C1=C[C@@H](C(C)(C)C)N(S(=O)(=O)c2ccc(C)cc2)[C@H]1c1cccc2ccccc12`, the composite z-score was 0.462 in test [1]; 0.166 in test [2]; 0.562 in test [3]; 0.242 in test [5]; 0.936 in test [6]; -0.138 in [7]. For the same molecule, the composite z-score is 0.7 in test [8], -0.412 in test [9] and 0.997 in test [10]. For the same molecule, the z-score in test [4] is -0.134 (inactive).
Regarding `CCOC(=O)C[C@H]1[C@H](OC(=O)c2cc3ccccc3oc2=O)[C@@H](NC(=O)c2ccc3ccccc3n2)c2cc(OCCCO)ccc2N1C(=O)Cc1ccc(OC)cc1`, the composite z-score in test [1] was 0.915; in test [2] it was -0.207; in [3], -0.427; in [5] it was 1.01; in test [6], 1.06; in test [7], 0.442. In addition, the composite z-score in [8] was 1.2; in [9], 0.707; in [10], 0.288. The z-score in [4] is -0.362 (inactive).
